Assay results from PubChem BioAssay AID1159580 (chemical genetic matrix, 2015).
Several values for one entry are separate records, joined by “and”; a condition that tells them apart may be missing. Equal values may be shown once. The campaign covered roughly 5,500 compounds. About 2,000 (36%) were called active. Inconclusive results (about 18%) are left out. Rule as the data show it: active = normalized growth mostly below about 0.91 (no sharp cut-off); inconclusive = no clear call, values can overlap the other calls; inactive = mostly above about 0.92. The list shows a part of the results.

Experiment: chemical genetic growth profiling, strain panel (AID 1159580);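 also: tested at 20 µM; growth read once vehicle control cultures reached saturation at 30 °C; 1 = growth at the plate median or of vehicle wells; lower values mean less growth of the strain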
Settings: S. cerevisiae deletion strains, growth OD

Measured: normalized growth

CC1=NCCc2c1[nH]c1cc(O)ccc21
inactive: locus YAL013W, strain DEP1, active compounds read low 0.99 | locus YAL021C, strain ccr4, active compounds read low 0.923 | locus YAL026C, strain drs2, active compounds read low 0.987 | locus YAL030W, strain snc1, active compounds read low 0.984 | locus YBL061C, strain skt5, active compounds read low 0.995 | locus YBR009C, strain hhf1, active compounds read low 0.97 | locus YBR021W, strain FUR4, active compounds read low 0.989 | locus YBR023C, strain chs3, active compounds read low 0.994 | locus YBR171W, strain sec66, active compounds read low 0.993 | locus YBR229C, strain ROT2, active compounds read low 0.955 | locus YBR231C, strain swc5, active compounds read low 1.02 | locus YBR279W, strain paf1, active compounds read low 0.995 | locus YCL011C, strain gbp2, active compounds read low 0.963 | locus YCL016C, strain dcc1, active compounds read low 0.967 | locus YCL029C, strain bik1, active compounds read low 0.994 | locus YCL069W, strain vba3, active compounds read low 0.976 | locus YCR088W, strain abp1, active compounds read low 0.99 | locus YDL005C, strain med2, active compounds read low 0.995 | locus YDL035C, strain GPR1, active compounds read low 0.992 | locus YDL040C, strain nat1, active compounds read low 0.993 | locus YDL074C, strain BRE1, active compounds read low 0.997 | locus YDL101C, strain DUN1, active compounds read low 0.978 | locus YDL134C, strain PPH21, active compounds read low 0.988 | locus YDL185W, strain tfp1, active compounds read low 0.993 | locus YDL192W, strain arf1, active compounds read low 0.992 | locus YDR001C, strain nth1, active compounds read low 0.971 | locus YDR069C, strain doa4, active compounds read low 0.986 | locus YDR101C, strain arx1, active compounds read low 0.997 | locus YDR137W, strain rgp1, active compounds read low 0.98 | locus YDR150W, strain NUM1, active compounds read low 0.972 | locus YDR159W, strain sac3, active compounds read low 1.02 | locus YDR162C, strain NBP2, active compounds read low 0.99 | locus YDR195W, strain ref2 0.953 | locus YDR297W, strain sur2, active compounds read low 0.996 | locus YDR318W, strain mcm21, active compounds read low 0.994 | locus YDR334W, strain swr1, active compounds read low 0.97 | locus YDR335W, strain msn5, active compounds read low 0.986 | locus YDR388W, active compounds read low 1 | locus YDR392W, strain spt3, active compounds read low 0.93 | locus YDR502C, strain sam2, active compounds read low 0.984 | locus YEL003W, strain gim4, active compounds read low 0.994 | locus YEL037C, strain rad23, active compounds read low 0.978 | locus YEL061C, strain CIN8 (second series), active compounds read low 0.985 | locus YEL061C, strain CIN8, active compounds read low 0.988 | locus YER015W, strain faa2, active compounds read low 0.975 | locus YER016W, strain bim1, active compounds read low 0.993 | locus YER110C, active compounds read low 0.974 | locus YER111C, strain swi4, active compounds read low 0.995 | locus YER155C, strain BEM2 (second series), active compounds read low 1.03 | locus YER155C, strain BEM2, active compounds read low 1.01 | locus YER167W, strain BCK2, active compounds read low 1 | locus YFR010W, strain ubp6, active compounds read low 0.983 | locus YGL078C, strain dbp3, active compounds read low 0.991 | locus YGL086W, strain mad1, active compounds read low 0.987 | locus YGL167C, strain pmr1, active compounds read low 0.976 | locus YGL173C, strain kem1, active compounds read low 0.991 | locus YGL227W, strain vid30, active compounds read low 0.99 | locus YGL240W, strain doc1, active compounds read low 1 | locus YGL248W, strain PDE1, active compounds read low 0.99 | locus YGL253W, strain hxk2, active compounds read low 0.985 | locus YGR078C, strain PAC10, active compounds read low 1.01 | locus YGR135W, strain pre9, active compounds read low 0.992 | locus YGR229C, strain SMI1, active compounds read low 1.01 | locus YGR252W, strain gcn5, active compounds read low 0.932 | locus YHR013C, strain ard1, active compounds read low 0.95 | locus YHR027C, strain rpn1, active compounds read low 0.966 | locus YHR030C, strain SLT2, active compounds read low 0.995 and 1.01 | locus YHR079C, strain IRE1 (second series), active compounds read low 0.995 | locus YHR079C, strain IRE1, active compounds read low 1.01 | locus YHR094C, strain hxt1, active compounds read low 0.99 | locus YHR129C, strain ARP1, active compounds read low 1 | locus YHR142W, strain chs7, active compounds read low 0.968 | locus YHR200W, strain rpn10, active compounds read low 0.991 | locus YIL066C, strain RNR3, active compounds read low 0.975 | locus YIL073C, strain SPO22, active compounds read low 0.992 | locus YIL125W, strain kgd1, active compounds read low 0.988 | locus YIR030C, strain dcg1, active compounds read low 0.985 | locus YJL092W, strain hpr5, active compounds read low 0.965 | locus YJL095W, strain BCK1 (second series), active compounds read low 0.983 | locus YJL095W, strain BCK1, active compounds read low 1.05 and 1.01 | locus YJL115W, strain asf1, active compounds read low 0.956 | locus YJL129C, strain trk1, active compounds read low 1.01 | locus YJL134W, strain LCB3, active compounds read low 0.986 | locus YJL154C, strain vps35, active compounds read low 0.977 | locus YJL164C, strain tpk1, active compounds read low 0.95 | locus YJL166W, strain qcr8, active compounds read low 1.01 | locus YJL168C, strain set2, active compounds read low 0.999 | locus YJL187C, strain SWE1 (second series), active compounds read low 0.991 | locus YJL187C, strain SWE1, active compounds read low 0.989 | locus YJR043C, strain POL32, active compounds read low 1.01 | locus YJR066W, strain TOR1, active compounds read low 0.934
